Screening data: PubChem BioAssay, several laboratories
Cl transport mod: modulates chloride dependent transport by human KCC2; B-score of Tl+ flux slope (higher = more flux/activation; lower = inhibition) at 10 µM; AID 1456; Q9H2X9; hit rate 2.2% among 190,000; KCC2 cells, thallium flux FluoZin-2 fluorescence;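 active means thallium flux slope and its plate-corrected score both differing from the plate sample mean at a set confidence after two filtering rounds, in either direction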;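 further: slope of fluorescence scaled to starting intensity during 10 to 20 s after thallium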
RAM inhibit: blocks the yeast RAM network | AID 868 | hit rate 1.8% among 190,000 | S. cerevisiae dse1pr::URA3 reporter, 5-FOA growth OD615, 2 d; analog-sensitive cbk1-as2 kinase mutant strain | inhibition, % at 50 µM;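 active means inhibition above a set limit, 3 SD over mean compound inhibition, cut at about 8.4% in these data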;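 further: 0% = DMSO-only wells with no growth and 100% = 10 µM 1-NA-PP1 full growth; inhibition rescues growth on 5-FOA so higher OD means more RAM inhibition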
S1P4 agonist: human S1P4 receptor agonism. O95977. S1P4-expressing cell line, agonist reporter assay. activation, % at 4.98 µM. hit rate 0.35% among 220,000; in the data active means activation above about 11%;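 further: 0% = DMSO vehicle and 100% = reference agonist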
ROMK mod: modulators of human ROMK potassium channel; B-score at 10 µM; Tet-inducible ROMK, thallium flux fluorescence; actives lie on both sides; AID 1918; P48048; hit rate 2% among 130,000;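 active means signal ratio slope over the read window, or its plate-corrected B-score, at least 3 SD from the plate mean, either direction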;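 further: B-score of the F/F0 ratio slope over 7 to 12 s after thallium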
S1P3 antagonist: antagonists of human S1P3 receptor; Q99500; CHO S1P3 NFAT-BLA reporter, FRET fluorescence, antagonist mode; inhibition, % at 4.98 µM; hit rate 0.27% among 170,000; AID 485;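 active means inhibition above the plate cutoff, the mean inhibition of test wells on that plate plus 3 SD, cut at about 28% in these data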;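 further: cells challenged with S1P at its EC80 of 0.8 µM; blue over green emission ratio from cleaved BLA substrate after 4 h stimulation; 0% = S1P-stimulated wells and 100% = unstimulated DMSO-only wells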
Target sequence (Q99500 whole entry, looked up): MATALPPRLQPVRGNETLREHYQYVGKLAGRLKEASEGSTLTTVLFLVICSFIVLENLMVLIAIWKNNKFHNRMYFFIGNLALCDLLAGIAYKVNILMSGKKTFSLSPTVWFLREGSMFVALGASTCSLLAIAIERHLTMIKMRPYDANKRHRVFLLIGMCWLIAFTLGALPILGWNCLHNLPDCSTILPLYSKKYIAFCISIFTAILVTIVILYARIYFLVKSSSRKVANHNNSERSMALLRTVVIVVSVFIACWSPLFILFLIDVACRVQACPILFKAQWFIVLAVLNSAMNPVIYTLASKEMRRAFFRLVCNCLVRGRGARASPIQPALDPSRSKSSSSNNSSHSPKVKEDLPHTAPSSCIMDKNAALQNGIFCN
S1P4 antagonist: antagonists of human S1P4 receptor; inhibition, % at 4.98 µM; AID 1510; S1P4-expressing cells, antagonist mode, reporter read-out; hit rate 0.26% among 220,000; in the data active means inhibition above about 29%;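 further: 0% = wells stimulated with agonist and 100% = vehicle wells without agonist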
An asterisk follows results filed as active; / = not tested or not shown. A selection: hits, their analogues and other compounds. The true share with any hit is near 5.1%.

SMILES	Cl transport mod	RAM inhibit	S1P4 agonist	ROMK mod	S1P3 antagonist	S1P4 antagonist
CC12CCC(C(=O)N3CCCCC3)([C@H](Br)C1=O)C2(C)C (some centres undefined)	0.626	/	-0.8	/	-9.2	6.1
Cc1ccc(C2c3c(oc4ccccc4c3=O)C(=O)N2c2nncs2)cc1 (centres undefined)	0.206	/	0.0	0.273	6.9	-21.4
CC(OC(=O)CN1C(=O)C2C3C=CC(C4CC34)C2C1=O)C(=O)c1ccccc1 (centres undefined)	-0.0275	/	0.0	/	-2.4	-7.4
CC1CCCN(S(=O)(=O)c2ccc(C(=O)Nc3ccccc3-c3nc4ccccc4[nH]3)cc2)C1 (centres undefined)	-0.15	9.8*	0.0	0.0418	-5.3	-5.5
CCCOC(=O)c1c(NC(=O)C2C3C=CC(C3)C2C(=O)O)sc2c1CCC(C)C2 (centres undefined)	-3.1*	2.5	2.1	3.46*	-3.9	-24.9
C/C(=N\Nc1cc(C)nc(-c2ccccc2O)n1)c1ccccc1	-0.283	0.8	-0.8	0.193	0.1	16.1
CCC(C)NC(=O)c1nc2c(nnn2Cc2ccccc2Cl)c(=O)[nH]1 (centres undefined)	-3.13	-0.7	0.3	-0.0267	18.4	9.9
CC(c1ccco1)N(C(=O)c1ccccc1NS(=O)(=O)c1cc([N+](=O)[O-])ccc1Cl)c1ccccn1 (centres undefined)	5.4*	2.7	-0.5	/	-0.8	-3.7
O=C(NCc1cccnc1)c1ccccc1NS(=O)(=O)c1ccc(F)cc1F	-1.24	/	-0.6	/	-1.1	0.9
O=c1c2ccccc2[nH]c(=S)n1CCCN1CCOCC1	0.902	3.2	-0.9	-0.3	/	-9.3
CCc1cc(C(=O)c2ccccc2OC)c(N)s1	0.11	-0.7	0.9	/	9.0	1.7
O=C(C1CCN(Cc2ccc(F)cc2)CC1)N(CCO)Cc1ccccc1	-0.961	-0.6	1.0	/	-12.6	-26.0
CC(C)Cc1ccc(C(C)C(=O)OCC(=O)c2c[nH]c3ccccc23)cc1 (centres undefined)	/	10.4*	-2.0	0.256	/	0.0
O/N=C(/CN(O)/C=C1/C=CC=N1)c1cccs1	0.112	2.9	0.0	-4.99*	-12.7	-2.9
O=C1NC2(CCCC2)C(=O)N1CCS(=O)(=O)Oc1ccccc1	0.765	1.2	1.4	-0.0125	-14.7	-18.0
COc1ccc(CCN2C(=O)N(c3ccc(OC)cc3)C(=O)C2CC(=O)Nc2ccccc2)cc1 (centres undefined)	-0.0178	9.1*	-0.2	0.0354	-16.0	-2.7
CCCOc1ccc(C(=O)NNC(=S)NC(=O)CC)cc1	6.92*	0.1	-0.3	0.852	/	1.8
O=C(COc1ccccc1F)NC12CC3CC(CC(C3)C1)C2	-0.0976	/	-0.6	/	-0.3	5.6
Cc1c(Cc2ccccc2)c(=O)n2c([nH]c3ccccc32)c1C#N	-1.18	/	2.2	/	10.3	-6.6
CCC(C)(C)C1CCC2(CC1)NC(=O)N(CC(=O)Nc1nc(-c3ccc(C)cc3)cs1)C2=O (centres undefined)	-0.886	4.9	-0.7	-0.651	/	10.6
Cc1noc(C)c1COC(=O)CCN1c2ccccc2Sc2ccccc21	0.0362	10.4*	-0.9	-1.35	23.4	-7.8
COc1ccc(/C=C/C(=O)Nc2cccc(S(=O)(=O)N3CCCC3)c2)cc1OC	-0.642	8.5*	0.5	-0.0427	7.8	-15.9
CCc1ccc(NC(=O)CO/N=C(\C)c2cc3ccccc3o2)cc1	-1.01	8.4*	1.5	-0.175	-4.0	-26.8
CCN(CC)c1nc(-c2ccccc2)nc2c1sc(=S)n2CC	0.592	9.8*	-0.2	0.581	7.9	-2.9
COc1ccccc1C(=O)C1CCCN(C(=O)c2cc(CC(C)C)nc(C)n2)C1 (centres undefined)	-0.258	2.6	-0.1	0.0428	18.8	3.8
SMILES	Cl transport mod	RAM inhibit	S1P4 agonist	ROMK mod	S1P3 antagonist	S1P4 antagonist
O=C1NC2(CCCCC2)C(=O)N1CCS(=O)(=O)Oc1ccc(Br)cc1	-0.844	8.8*	0.7	-0.0502	-19.1	-8.1
Cc1cccc(NC(=S)NC(=O)c2cccs2)n1	18*	1.2	1.0	/	/	-1.5
COc1ccc(C(=O)Nc2ccc(S(=O)(=O)N3CCCCC3)cc2)cc1	-0.735	2.3	-0.7	/	/	-0.6
CCOC(=O)N1CCN(C(=O)CS(=O)(=O)c2cn(Cc3ccccc3C)c3ccccc23)CC1	-1.41	4.8	0.4	/	/	1.9
COc1cc(OC)nc(Oc2ccccc2C(=O)Oc2ccc(C)cc2)n1	-1.74	9.5*	-2.0	/	/	2.4
COc1ccc(/C=C/c2nc(-c3ccccc3O)n(-c3ccccc3)n2)cc1	0.163	1.2	1.0	-0.0587	4.1	-12.2
CCOC(=O)C(NC(=O)c1ccc(OC)cc1)(N1CCCC1=O)C(F)(F)F (centres undefined)	0.267	2.8	0.4	2.47	11.4	-18.3
C=CC[n+]1c(-c2ccc(Cl)cc2Cl)csc1Nc1c(C)n(C)n(-c2ccccc2)c1=O	-0.67	-0.4	0.3	-0.00565	3.7	-10.1
S=c1[nH]nc(CSc2nc3ccccc3s2)n1C1CCCCC1	30.3*	5.7	0.7	/	/	-37.0
CCCN(CCC)S(=O)(=O)c1ccc(C(=O)Nc2nnc(CSC)o2)cc1	/	0.7	0.2	0.688	4.6	-10.2
CCOC(=O)c1ccc(N2CSC3=C(C#N)C(c4cccs4)CC(=O)N3C2)cc1 (centres undefined)	-3.22	3.6	-1.1	/	95.8*	-22.6
COc1ccc(C/C(C)=N/NC(=S)Nc2ccccc2)cc1	31.9*	3.5	0.5	0.000542	-3.1	-4.3
COc1cccc(-n2cc(CN(C)Cc3nc(Cc4cccc(F)c4)no3)cn2)c1	-0.87	-0.1	-3.7	-0.831	12.5	-4.7
O=c1[nH]nnc2c1sc1nc(N3CCOCC3)c3c(c12)CCCC3	/	/	/	/	6.5	/
Cc1ccc(-n2c3nc(=O)[nH]c(=O)c-3cc3cc([N+](=O)[O-])ccc32)cc1C	0.414	9.4*	0.1	/	-16.5	1.8
Cc1cccc(NC2=C(Cl)C(=O)OC2NC(=O)c2ccccc2)c1 (centres undefined)	/	5.5	0.3	0.11	/	-11.7
CCOC(=O)C1=NN(C(=O)c2ccc(C)cc2)C(O)(c2ccc(Cl)cc2)C1 (centres undefined)	121*	-0.4	-1.4	2.76*	/	-3.5
O=C(O)CCCn1cc(NC(=O)c2c(F)cccc2F)cn1	0.0876	0.6	1.0	0.0467	-6.5	-15.6
CSCCC(NS(=O)(=O)c1ccc(Cl)cc1)C(=O)OCC(=O)c1c(C)[nH]c2ccccc12 (centres undefined)	-1.98	10.0*	-0.9	0.858	-0.4	-10.0
COC(=O)c1ccc(CSc2nc3ccccc3c(=O)n2Cc2ccco2)o1	-1.26	9.7*	-1.2	/	17.6	-11.0
Cc1nnc(Sc2cc(C(=O)NC3CC3)c3ccccc3n2)s1	0.648	/	0.3	-0.0124	3.5	-13.7
CCCn1c(C)cc(C(=O)CSc2nc3ccccc3c(=O)n2Cc2ccco2)c1C	-0.0355	9.3*	-0.7	0.0379	-6.8	-12.0
CCc1c(C)sc2nc(C(C)C)nc(SCC(=O)N3CCc4ccccc4C3)c12	/	6.8	-2.2	/	/	0.6
COc1ccc(S(=O)(=O)N2CCC(C(=O)N3CCc4ccccc4C3)CC2)cc1	-3.96*	2.4	-0.7	/	-43.9	8.2
